High-throughput results deposited in PubChem by National Center for Advancing Translational Sciences (NCATS).
LASV entry inh: Lassa virus entry inhibition. Lassa virus pseudotype entry inhibition, cell reporter. Potency, µM (series often up to 37.9 µM), inactives show top-dose activity change, negative = inhibition, usual class: inhibitors. hit rate 1.2% among 300,000; calls by dose curve; tested in HEK293 cells; further: nearly all actives have a fitted effect of over 50% in size
VACV mCherry inh: vaccinia inhibition (mCherry reporter). hit rate 0.63% among 310,000. Potency, µM (series often up to 36.5 µM), inactives show at the top dose activity change, negative = inhibition, actives largely listed as inhibitors. Vaccinia virus mCherry reporter infection, fluorescence; calls by dose curve; tested in A549 cells; further: nearly all actives have a fitted effect of over 35% in size
MARV entry inh: inhibitors of Marburg virus binding or cell entry; Marburg virus pseudotyped entry inhibition, cell reporter; Potency, µM (top dose mostly 37.8 µM), inactives show top-dose activity change, negative = inhibition, actives largely listed as inhibitors; hit rate 1.8% among 300,000; AID 540276; calls by dose curve; tested in HEK293 cells
Vaccinia Venus: inhibitors of vaccinia virus (Venus reporter); hit rate 0.46% among 330,000; Vaccinia virus Venus reporter expression, fluorescence; Potency, µM (titrated, usually from 36.5 µM), for the others: top-dose activity change, negative = inhibition, hits mostly inhibitors; AID 720580; calls by dose curve; tested in A549 cells; further: nearly all actives have a fitted effect of over 30% in size
* marks the source's active call; other numbers are inactive results; i = inactive; ? = inconclusive; / = no result given; ! = repeats disagree; [ ] = remark or other dose. Compounds with a hit are over-represented: about 2.5% of the library has one in this group of screens. On the % scale 0 is the no-effect control and ±100 the full control effect; potency means the concentration at half of the fitted maximal effect.

SMILES	LASV entry inh	VACV mCherry inh	MARV entry inh	Vaccinia Venus
CCCCCn1c2c(c(=N)c3ccccc31)CCC2	?	i[7.34 µM]	?	3%[7.34 µM]
CC(C)[C@@H](OCc1ccccc1)[C@H](C)C=NOC[C@@H](O)[C@H]1O[C@@H]2OC(C)(C)O[C@H]2[C@@H]1O	0%[14.3 µM]	/	-5%[14.2 µM]	/
Cc1nc(Nc2nc(CSc3nc4ccccc4[nH]3)cc(=O)[nH]2)nc2ccccc12	?	10µM*	13µM*	10µM*
O=C(NCCc1ccccc1)c1ccccc1Cl	?	-4%	11µM*	-7%
CCCc1ccc(OCc2ccc(C(=O)N3CCN(c4ccccn4)CC3)o2)c(OC)c1	33%[14.3 µM]	-19%	23µM*	-18%
Clc1ccc(OCCCCN2CCCCC2)cc1	-18%[46.1 µM]	i	?	2%
CCS(=O)(=O)c1ncc(Cl)c(C(=O)Nc2ccc(S(=O)(=O)N3CCC(C)CC3)cc2)n1	?	?	?	18µM*
CCC(=O)NC(c1ccc(C)cc1)c1cc([N+](=O)[O-])c2cccnc2c1O (stereo not drawn)	?	11µM*	?	?
O=C1N=C(N2CCOCC2)S/C1=C\c1ccc(-c2ccccc2Cl)o1	-1%	-3%	?	0%
Cc1cccc(N(CC(O)CON=C2c3ccccc3-c3ccccc32)S(C)(=O)=O)c1 (stereo not drawn)	-4%	?	23µM*	?
CCN(CC)C(=O)CN(c1cc2c(cc1OC)oc1ccccc12)S(=O)(=O)c1ccccc1	?	/	10µM*	?
CN(C)c1ccc(/C=C/c2cc3ccccc3cn2)cc1	/	-28%	/	-29%
CN(C)c1ccc(/C=C/c2cc(/C=C/c3ccc(N(C)C)cc3)c3ccccc3n2)cc1	/	-13%	/	61%
O=C(NC(c1ccccc1)c1ccc2ccccc2n1)C1CCN(CCOc2ccc(Cl)cc2)CC1 (stereo not drawn)	/	?	/	10µM*
Cc1ccnc(NC(c2cc(C)ccc2O)c2ccc3cccnc3c2O)c1 (stereo not drawn)	?	-7%	?	-9%
COCCN(C)C(=O)c1cnn(-c2nccc(-c3cc(OC)ccc3OC)n2)c1C	/	i	/	-3%
CCOC(=O)Cc1c(C)nc2c(-c3cccc(Br)c3)c[nH]n2c1=O	16µM*	i	?	-6%
Cc1ccc(-c2nnc(N3CCC(C)CC3)c3ccccc23)cc1C	3%	28µM*	-26%[46.1 µM]	13µM*
CCCCNS(=O)(=O)c1cc(-c2nn(C)c(=O)c3ccccc23)ccc1C	?	-1%	?	-24%
CN(c1cc2c(c3c1ccn3C)C1CCC2O1)C(C)(C)C (stereo not drawn)	3.5µM*	/	/	/
CN1CCC(Oc2ccccc2Sc2ccc(C(F)(F)F)cc2)CC1	12µM*	/	?	/
O=C(c1cccs1)N1C[C@@H](O)[C@@H](n2cc(-c3ccc(F)cc3)nn2)C[C@@H]1c1ccc(Cl)cc1	-13%[46.1 µM]	/	/	/
COc1ccc2cc3cc(C(=O)NCCC(C)C)oc3nc2c1	3.5µM*	i	10%	-6%
O=C1C(c2ccnc3ccccc23)=C(O)c2ccccc21	2.8µM*	/	?	-4%
S=C(NCc1ccccn1)NN=Cc1ccccn1	13µM*	0%	?	?
SMILES	LASV entry inh	VACV mCherry inh	MARV entry inh	Vaccinia Venus
COc1cccc(CNC(=O)C2CCC(CNc3nc(=S)[nH]c4ccccc34)CC2)c1 (stereo not drawn)	/	-25%	-7%[46.1 µM]	-10%
O=C1C2=C(C(=O)c3ccccc31)[C@H]1O[C@](c3ccsc3)(Cc3ccccc31)O2	/	/	-8%[14.2 µM]	/
COc1ccccc1C1CN(Cc2cccc(C)n2)Cc2ccccc2O1 (stereo not drawn)	/	-19%	/	-7%
Nc1c(C(=O)Nc2ccc(S(=O)(=O)N3CCCC3)cc2)sc2nc3cc4c(cc3cc12)CCC4	?	-11%	?	9%
O=C(Nc1cccc2ccccc12)c1cnn2c1NC(=C1CC1)C=C2C(F)F	/	-7%	/	-14%
COc1cccc2cc(C(=O)NCc3ccc(C)cc3)c(=O)oc12	-1%[46.1 µM]	-1%	-8%[46.1 µM]	-18%
CCOC(=O)Cn1c(S(=O)(=O)Cc2ccccc2)nc2ccccc21	5%	i	0%	-16%
COC(=O)c1ccccc1-c1cc(C)cc2c1OC(CNC(=O)c1cc(C)on1)C2 (stereo not drawn)	/	-17%	/	9%
CCOC(=O)c1ccc(N2C(=O)c3n[nH]c(-c4ccco4)c3C2c2ccc(OCC)cc2)cc1 (stereo not drawn)	?	-8%[7.34 µM]	11µM*	-9%[7.34 µM]
Cc1ccc(S(=O)(=O)NC(CC(N)=O)C(=O)O)cc1 (stereo not drawn)	?	/	?	-2%
C/C(=N\Nc1nc2ccccc2nc1C)c1ccccc1O	-15%	?	4%[46.1 µM]	-18%
COc1ccccc1COC(=O)N/C=C/c1ccco1	?	0%	-2%[46.1 µM]	-5%
COCCN1C(=NCC(C)C)NC(c2ccccc2)C(C(=O)OC)=C1C (stereo not drawn)	?	/	29%[14.2 µM]	/
O=c1[nH]c(-c2ccccn2)nc2sc(-c3ccccc3)cc12	2.2µM*	4.5µM*	?	?
Cc1ccc(S(=O)(=O)NN2C(=O)c3ccccc3NC2c2ccccc2O)cc1 (stereo not drawn)	-1%[46.1 µM]	-3%	12%[46.1 µM]	-16%
Cc1occc1C(=O)N/N=C/C(Br)=C\c1ccccc1	13µM*	-10%	?	-22%
Cc1ccc(O)c(NC(=O)c2cc(-c3cccs3)on2)c1	-27%	?	8.9µM*	-14%
Cc1ccc(CC(=O)N/N=C/c2ccc3c(c2)OCO3)cc1	-14%	2%	?	1%
O=C1CCC2=C(O1)C(O)=C(O)CC2	/	/	8%	/
O=C(NN=Cc1cccc(O)c1O)c1ccccc1	/	10µM*	/	?
CCOc1ccccc1N1C(=O)c2ccccc2N/C1=C\N1CCN(C(=O)c2ccco2)CC1	/	-9%	/	-23%
Cc1nnc(SCC(=O)Nc2nc(-c3ccc(F)cc3)cs2)[nH]c1=O	-11%[46.1 µM]	13µM*	?	?
COc1ccc(/C=N/n2c(SC)nnc(C(C)(C)C)c2=O)c(OC)c1	6.3µM*	/	-6%	-16%
CCOC(=O)c1c(NC(=O)C(C)Sc2cn(CCNC(=O)c3c(F)cccc3F)c3ccccc23)sc2c1CCC2 (stereo not drawn)	-17%[46.1 µM]	-6%	7.9µM*	-8%
O=C1CN(CCN2CC(=O)NC(=O)C2)CC(=O)N1	/	44%	/	10%
SMILES	LASV entry inh	VACV mCherry inh	MARV entry inh	Vaccinia Venus
S=c1[nH]nc(-c2cccs2)n1/N=C/c1cn(-c2ccccc2)nc1-c1cccs1	?	-7%	?	-13%
Nc1c(C(=O)Nc2ccc(S(=O)(=O)N3CCCC3)cc2)sc2nc3ccc(OC(F)(F)F)cc3cc12	?	-18%	6.3µM*	-11%
O=c1[nH]c(=S)[nH]c2n[nH]nc12	/	-5%	/	-5%
O=C(CCN1C(=O)S/C(=C\c2ccccc2)C1=O)N1CCCCC1	4%[46.1 µM]	-15%	?	1%
Cc1ccc(Nc2ccccc2)cc1	11%	-12%	-2%[46.1 µM]	1%
CN(C)c1ccc(C(C(=O)NCC2CCCO2)N(Cc2ccccc2)C(=O)c2snc(C(N)=O)c2N)cc1 (stereo not drawn)	?	i	?	-9%
CC(C)CNC(=O)COC(=O)c1c2c(nc3ccccc13)/C(=C\c1cccs1)CC2	?	-20%	-5%	?
N#Cc1c(N2CCN(c3ccc([N+](=O)[O-])cc3)CC2)[n+](=O)c2ccc(Cl)cc2n1[O-]	10µM*	-16%	?	-21%
CCc1cc(C(=O)N2CCc3c([nH]c4ccccc34)C2c2ccc(OC)cc2F)no1 (stereo not drawn)	?	11µM*	0.89µM*	-16%
CC(O)(COc1ccccc1)c1ccc2c(c1)CN(Cc1cccc3cccnc13)CCO2 (stereo not drawn)	/	i	/	-3%
